The source of these data is PubChem BioAssay (NCI).

This is part of a sample that, as a whole, favours compounds with a hit. Of some 79,000 tested, about 15% had one in any assay. Unmarked numbers belong to inactive results. Calls of active or inactive are those of the source. Cut-off read from the data, not from the text of the source: active = growth inhibition above about 70%; inactive = the rest.

Experiment [1] can be described thus: NCI Yeast Anticancer Drug Screen. Data for the rad50 strain (AID 155).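 Note: 0% = growth of vehicle-only cultures of the same strain.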 The note with it: S. cerevisiae rad50 strain growth inhibition, hits give high values. An outline of the steps: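 Vehicle-treated cultures provide the reference for the growth inhibition reported for compound-exposed, repair-deficient yeast.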
The nature of experiment [2]: NCI Yeast Anticancer Drug Screen. Data for the mec2-1 strain (AID 157). As to conditions: S. cerevisiae mec2-1 strain, hits give high values. An outline of the steps: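 Vehicle-treated cultures served as reference for growth inhibition of compound-exposed mec2-1 yeast.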
Experiment [3] can be described thus: NCI Yeast Anticancer Drug Screen. Data for the sgs1 mgt1 strain (AID 161).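 Note: 0% = growth of cultures given vehicle only.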 The note with it: S. cerevisiae sgs1 mgt1 strain, hits give high values. The method, boiled down: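 Read-out: growth inhibition vs vehicle controls. Cells: mutant yeast strain deficient in DNA damage repair.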
The nature of experiment [4]: NCI Yeast Anticancer Drug Screen. Data for the cln2 rad14 strain (AID 165).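 Note: 0% = growth equal to vehicle treated cultures.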 The note with it: S. cerevisiae cln2 rad14 strain, hits give high values. The method, boiled down:
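Each compound was tested on cln2 rad14 yeast. Inhibition of growth was calculated against vehicle-exposed controls.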

The nature of experiment [5]: NCI Yeast Anticancer Drug Screen. Data for the bub3 strain (AID 167). As to conditions: S. cerevisiae bub3 mutant strain, hits give high values. The method, boiled down: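 Mutant yeast screening strain plus compound; vehicle-treated cultures serve as the 0% inhibition reference.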
Experiment [6] in a line: NCI Yeast Anticancer Drug Screen. Data for the mlh1 rad18 strain (AID 175). The note with it: S. cerevisiae mlh1 rad18 strain growth inhibition, hits give high values. An outline of the steps:
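Vehicle-treated cultures served as the reference for growth inhibition in a yeast strain carrying DNA damage repair alterations exposed to each compound.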

Setting [7] is: at 5.0 µM (retest, dose inferred, filed as 0.5).
The mark [8] stands for this setting: at 50.0 µM (retest, dose inferred, filed as 5.0).

`CCC[CH2][Sn]1([CH2]CCC)[O]C(c2ccccn2)S(=O)(=O)[O]1` (centres undefined): the growth inhibition in experiment [1] (setting [7]) is 19%; in experiment [1] (setting [8]), 19%; in experiment [1] (at 50.0 µM), 90.2% (active); in experiment [2] (setting [7]), 12%; in experiment [2] (setting [8]), 12%; in experiment [2] (at 50.0 µM), 91.2% (active). Also, the growth inhibition in experiment [3] (setting [7]) was 18%; in experiment [3] (setting [8]) it was 18%; in experiment [3] (at 50.0 µM) it was 90.1% (active); in experiment [4] (setting [7]), 5%; in experiment [4] (setting [8]) it was 5%; in experiment [4] (at 50.0 µM), 90.5% (active). Moreover, the growth inhibition in experiment [5] (setting [7]) was 1%; in experiment [5] (setting [8]), 1%; in experiment [5] (at 50.0 µM), 91.3% (active); in experiment [6] (setting [7]) it was 10%; in experiment [6] (setting [8]), 10%; in experiment [6] (at 50.0 µM), 88.3% (active).

Regarding `C[CH2][Sn]([Cl])([CH2]C)[O][Sn]([Cl])([CH2]C)[CH2]C`, the growth inhibition in experiment [1] (setting [7]) is 6%; in experiment [1] (setting [8]) it was 90% (active); in experiment [1] (at 50.0 µM) it was 85.2% (active); in experiment [2] (setting [7]), 4%; in experiment [2] (setting [8]), 89% (active); in experiment [2] (at 50.0 µM), 96.2% (active). Besides, the growth inhibition is 6% in experiment [3] (setting [7]); 94% (active) in experiment [3] (setting [8]); 72.2% (active) in experiment [3] (at 50.0 µM); -3% in experiment [4] (setting [7]); 86% (active) in experiment [4] (setting [8]); 95% (active) in experiment [4] (at 50.0 µM). The growth inhibition in experiment [5] (setting [7]) is 6%; in experiment [5] (setting [8]) it was 88% (active); in experiment [5] (at 50.0 µM), 96.7% (active); in experiment [6] (setting [7]), 8%; in experiment [6] (setting [8]), 83% (active); in experiment [6] (at 50.0 µM) it was 84.9% (active).

With `CCC1CC2CCC(O2)C(C)C(=O)OC(C)CC2CCC(O2)C(C)C(=O)OC(CC)CC2CCC(O2)C(C)C(=O)OC(C)CC2CCC(O2)C(C)C(=O)O1` (centres undefined), the growth inhibition was -7% in experiment [1] (setting [7]); 71% (active) in experiment [1] (setting [8]); 82.3% (active) in experiment [1] (at 50.0 µM); 23% in experiment [2] (setting [7]); 88% (active) in experiment [2] (setting [8]); 84.5% (active) in experiment [2] (at 50.0 µM). Also, the growth inhibition in experiment [3] (setting [7]) is -1%; in experiment [3] (setting [8]), 74% (active); in experiment [3] (at 50.0 µM) it was 80.7% (active); in experiment [4] (setting [7]), 25%; in experiment [4] (setting [8]), 79% (active); in experiment [4] (at 50.0 µM), 66.2%. Further, the growth inhibition in experiment [5] (setting [7]) was -4%; in experiment [5] (setting [8]), 79% (active); in experiment [5] (at 50.0 µM), 79.2% (active); in experiment [6] (setting [7]) it was -15%; in experiment [6] (setting [8]), 85% (active); in experiment [6] (at 50.0 µM) it was 73.2% (active).

For the compound `CCOC(=O)c1ccccc1N`, the growth inhibition in experiment [1] (setting [7]) was 6%; in experiment [1] (setting [8]), 4%; in experiment [1] (at 50.0 µM), -2.65%; in experiment [2] (setting [7]), 2%; in experiment [2] (setting [8]), 1%; in experiment [2] (at 50.0 µM), 1.2%. In addition, the growth inhibition in experiment [3] (setting [7]) was -10%; in experiment [3] (setting [8]), 1%; in experiment [3] (at 50.0 µM), -5.7%; in experiment [4] (setting [7]), 2%; in experiment [4] (setting [8]) it was -4%; in experiment [4] (at 50.0 µM), 45.8%. Further, the growth inhibition is 0% in experiment [5] (setting [7]); 6% in experiment [5] (setting [8]); 7.7% in experiment [5] (at 50.0 µM); -1% in experiment [6] (setting [7]); 4% in experiment [6] (setting [8]); -17.9% in experiment [6] (at 50.0 µM).

As to `CC(C)=[CH][Sb]([Br])([CH]=C(C)C)([CH]=C(C)C)[c]1ccccc1`, the growth inhibition in experiment [1] (setting [7]) is -9%; in experiment [1] (setting [8]), 8%; in experiment [1] (at 50.0 µM), 56.5%; in experiment [2] (setting [7]), -14%; in experiment [2] (setting [8]) it was 27%; in experiment [2] (at 50.0 µM), 45.8%. Moreover, the growth inhibition was -14% in experiment [3] (setting [7]); 16% in experiment [3] (setting [8]); 32.5% in experiment [3] (at 50.0 µM); -19% in experiment [4] (setting [7]); 6% in experiment [4] (setting [8]); -11.8% in experiment [4] (at 50.0 µM). The growth inhibition in experiment [5] (setting [7]) was -3%; in experiment [5] (setting [8]) it was 22%; in experiment [5] (at 50.0 µM), 64.9%; in experiment [6] (setting [7]), -11%; in experiment [6] (setting [8]) it was 10%; in experiment [6] (at 50.0 µM) it was 40.5%.

For `N#C[S-].[Ce+3].c1ccc(-c2ccccn2)nc1.c1ccc(-c2ccccn2)nc1.c1ccc(-c2ccccn2)nc1`, the growth inhibition in experiment [1] (setting [7]) was 63%; in experiment [1] (setting [8]), 98% (active); in experiment [1] (at 50.0 µM) it was 91.5% (active); in experiment [2] (setting [7]), 43%; in experiment [2] (setting [8]), 99% (active); in experiment [2] (at 50.0 µM), 94% (active). Moreover, the growth inhibition is 51% in experiment [3] (setting [7]); 99% (active) in experiment [3] (setting [8]); 92.9% (active) in experiment [3] (at 50.0 µM); 31% in experiment [4] (setting [7]); 93% (active) in experiment [4] (setting [8]); 91.5% (active) in experiment [4] (at 50.0 µM). In addition, the growth inhibition is 55% in experiment [5] (setting [7]); 98% (active) in experiment [5] (setting [8]); 92.3% (active) in experiment [5] (at 50.0 µM); 63% in experiment [6] (setting [7]); 98% (active) in experiment [6] (setting [8]); 91.4% (active) in experiment [6] (at 50.0 µM).

With `Cc1ccc(S)cc1.[Pb]`, the growth inhibition in experiment [1] (setting [7]) is 0%; in experiment [1] (setting [8]), 30%; in experiment [1] (at 50.0 µM), 20.1%; in experiment [2] (setting [7]), 2%; in experiment [2] (setting [8]), 6%; in experiment [2] (at 50.0 µM), 43.1%. In addition, the growth inhibition in experiment [3] (setting [7]) is 3%; in experiment [3] (setting [8]), 28%; in experiment [3] (at 50.0 µM), 44.5%; in experiment [4] (setting [7]), 5%; in experiment [4] (setting [8]) it was 2%; in experiment [4] (at 50.0 µM), -1.55%. Further, the growth inhibition in experiment [5] (setting [7]) is 3%; in experiment [5] (setting [8]), 50%; in experiment [5] (at 50.0 µM), 95.9% (active); in experiment [6] (setting [7]), 0%; in experiment [6] (setting [8]) it was 13%; in experiment [6] (at 50.0 µM) it was 83.8% (active).

As to `CCCCCCCCCCCCN1CC1`, the growth inhibition in experiment [1] (setting [7]) was -26%; in experiment [1] (setting [8]), 26%; in experiment [1] (at 50.0 µM), 91% (active); in experiment [2] (setting [7]), -38%; in experiment [2] (setting [8]), -7%; in experiment [2] (at 50.0 µM), 68%. The growth inhibition was -10% in experiment [3] (setting [7]); 47% in experiment [3] (setting [8]); 58.5% in experiment [3] (at 50.0 µM); -23% in experiment [4] (setting [7]); -2% in experiment [4] (setting [8]); 59.5% in experiment [4] (at 50.0 µM). Further, the growth inhibition is 1% in experiment [5] (setting [7]); 44% in experiment [5] (setting [8]); 82% (active) in experiment [5] (at 50.0 µM); -70% in experiment [6] (setting [7]); -17% in experiment [6] (setting [8]); 67.1% in experiment [6] (at 50.0 µM).
